From PubChem
Chronic BCR inh: qHTS Assay to Find Inhibitors of Chronic Active B-Cell Receptor Signaling. ABC-DLBCL IkBa-CBG/CBR reporter, luminescence ratio, 4 h. Potency, µM (titrated, usually from 46.1 µM), without a hit: at the top dose activity change, negative = inhibition, usual class: inhibitors. actives 0.05% (n = 340,000); active means well fitted inhibition curve with a large enough effect in the signal ratio, with a control signal flat, not every such curve was filed as active; inconclusive means small, poorly fitted or top-dose-only effect, or effect the other way, or a change in a side signal; the % refers to the signal ratio;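 further: potency means the concentration at half of the fitted maximal effect; plate controls were basal doxycycline-induced cells for no effect and cells given 10 µM MG132 for full effect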
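TMD8 ABC-DLBCL cells carrying doxycycline-inducible green luciferase fused to IkappaBalpha plus unfused red luciferase were exposed to compounds (up to 46 uM) for 4 hrs at 37C. Activity came from the overlap-corrected green/red luminescence ratio.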
12-LOX inh: Primary qHTS assay for inhibitors of human arachidonate 12S-lipoxygenase (ALOX12): Round 2; Polyunsaturated fatty acid lipoxygenase ALOX12 (Homo sapiens), P18054; purified 12hLO, xylenol orange hydroperoxide absorbance; Potency, µM (highest dose often 108 µM), inactives show top-dose activity change, negative = inhibition, usual class: inhibitors; actives 1.1% (n = 580,000); active means well fitted inhibition curve with a large enough effect; inconclusive means small, poorly fitted or top-dose-only effect, or another doubt; inactive means no such curve, though single readings can be large or run the other way; further: potency means the concentration at half of the fitted maximal effect; on the % scale 0 is the no-effect control and ±100 the full control effect
Target sequence (P18054 whole entry, looked up): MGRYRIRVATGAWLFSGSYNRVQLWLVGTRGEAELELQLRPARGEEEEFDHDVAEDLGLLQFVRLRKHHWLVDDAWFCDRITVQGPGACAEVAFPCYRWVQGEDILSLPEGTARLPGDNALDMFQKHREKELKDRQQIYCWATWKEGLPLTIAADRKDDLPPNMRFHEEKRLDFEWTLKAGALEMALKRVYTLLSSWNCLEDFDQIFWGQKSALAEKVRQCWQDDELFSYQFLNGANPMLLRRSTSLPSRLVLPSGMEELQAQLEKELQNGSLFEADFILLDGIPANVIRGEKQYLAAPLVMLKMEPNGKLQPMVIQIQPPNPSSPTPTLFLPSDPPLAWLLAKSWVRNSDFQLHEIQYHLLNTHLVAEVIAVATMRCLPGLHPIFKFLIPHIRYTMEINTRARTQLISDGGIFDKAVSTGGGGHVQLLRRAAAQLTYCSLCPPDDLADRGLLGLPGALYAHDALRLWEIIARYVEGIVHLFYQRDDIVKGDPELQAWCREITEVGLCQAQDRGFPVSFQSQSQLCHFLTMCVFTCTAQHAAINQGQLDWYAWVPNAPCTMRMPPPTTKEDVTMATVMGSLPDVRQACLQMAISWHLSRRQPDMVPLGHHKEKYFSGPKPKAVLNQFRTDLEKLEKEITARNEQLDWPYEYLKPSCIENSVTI
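Purified human 12hLO at 150 nM in 25 mM Hepes, 0.01% Triton X-100, pH 7.0, preincubated 15 min at room temperature with compound. Reaction started with 40 uM arachidonic acid, 30 min at room temperature. Hydroperoxide measured by Fe-xylenol orange, 573/405 nm absorbance ratio.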
KCNH2 WT inh: qHTS for Inhibitors of KCHN2 3.1: Wildtype qHTS; Voltage-gated inwardly rectifying potassium channel KCNH2 (Homo sapiens), Q12809; U2OS, BacMam KCNH2, thallium flux FluxOr; hits give low values; activity change, % at 1.84 µM; actives 0.37% (n = 340,000);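 active means maximum activity change below -70%; inconclusive means maximum activity change between -70% and -50%; inactive means maximum activity change above -50%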; further: on the % scale 0 is the no-effect control and ±100 the full control effect
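U2OS cells transduced with wild-type KCNH2 virus are loaded with FluxOr dye for 45 min, and thallium flux is measured in kinetic reads before and after stimulation buffer. Rate constants are normalized to DMSO controls.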
KCNH2 3.1 inh: qHTS for Inhibitors of KCHN2 3.1: Mutant qHTS | Potassium voltage-gated channel subfamily H member 2, brain isoform KCNH2 3.1 (human) | U2OS KCNH2 3.1, thallium flux FluxOr; hits give low values | activity change, % (tested at about 1.8 µM) | actives 0.95% (n = 340,000) | AID 720553, 2013;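 active means maximum activity change below -70%; inconclusive means maximum activity change from -70% to -50%; inactive means maximum activity change above -50%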;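 further: thallium influx rate constant from kinetic fluorescence after stimulation buffer; on the % scale 0 is the no-effect control and ±100 the full control effect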
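Channel expression came from 3.1 mutant virus (1.77 x 10^8 /mL) applied to suspended U2OS cells for 4 h. Flux was tracked with FluxOr dye plus Red40 quencher, and kinetic rate constants normalized to controls.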
ClpP mod: qHTS Assay for Activators of ClpP; ATP-dependent Clp protease proteolytic subunit (Bacillus subtilis (strain 168)), P80244; purified B. subtilis ClpP, FRET peptide cleavage, 20 min; Potency, µM (doses to about 57.5 µM), for the others: top-dose activity change, negative = active; actives 1.9% (n = 340,000); active means well fitted falling curve with a large enough effect; inconclusive means small, poorly fitted or top-dose-only effect; inactive means no such curve, though single readings can be large or run the other way; further: potency means the concentration at half of the fitted maximal effect; the source files actives as falling curves though it sought activators and does not explain the sign; nearly all actives have a fitted effect of over 65% in size
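ClpP 10 microg/mL final, pH 8 Tris/KCl buffer with BSA, glycerol, Tween-20; compound pinned in; FRET-FV substrate; RT 20 min; Ex320/Em430; ΔFRET vs ADEP 5.8 microM, DMSO, no enzyme.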
LDHA inh: qHTS assay for inhibitors of human lactate dehydrogenase | purified LDHA, NADH/diaphorase-resazurin fluorescence; hits give low values | activity change, % (values are at about 110 or 230 µM) | AID 1347041, 2019 | actives 0.15% (n = 480,000); in the data active means activity change below about -30%; inconclusive means mostly about -25% to -30%;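 further: plate controls were DMSO wells for no effect and wells without enzyme for full effect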
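Human LDH5 (2 nM) was incubated with 0.06 mM NADH and 0.2 mM pyruvate for 5 min at room temperature in Tris pH 7.4. Remaining NADH was coupled through diaphorase/resazurin, and resorufin fluorescence was read at 0 and 20 min.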
* hit, by the source's call; ? = inconclusive; . = not tested or not shown; ! = not confirmed by another sample; [ ] = remark or other dose. In the library only some 3% were active in any assay of this set; here they are far more common.

SMILES	Chronic BCR inh	12-LOX inh	KCNH2 WT inh	KCNH2 3.1 inh	ClpP mod	LDHA inh
CCn1c(=O)c2c(nc3n2CCCN3CCc2ccc(OC)c(OC)c2)n(C)c1=O	?	1%	1	-72*	1%	1
CC(C)Cc1[nH]c(=O)c(C#N)c2c1COC(C)(C)C2	-4%	0%	-1	6	?	-7
COCC(=O)N1CC[C@]2(O)CCN(C(=O)c3ccccc3N(C)C)C[C@@H]2C1	.	50%	.	.	.	.
CN(C)C(=O)c1ccc(Br)cc1F	.	6%	.	.	.	0
C[N+](C)(CCCCCCCCCC[N+](C)(C)C1CCCCC1)C1CCCCC1	.	16µM*	.	.	.	1
COCCn1cc(C(=O)N2CCC(C)CC2)c2c3ccccc3n(C)c2c1=O	0%	-2%	11	-9	16µM*	-4
COc1ccc(C2NCCc3c2[nH]c2ccccc32)cc1CSc1nc2ccccc2s1 (stereo not given)	?	32µM*	-3	?	-4%	1
CCOC(=O)N1CCN(S(=O)(=O)c2ccc(C(=O)Nc3nc4ccc(F)cc4s3)cc2)CC1	?	-7%	-1	9	6%	-7
CC(C)c1ccc(O)c(=O)cc1	.	22µM*	.	.	.	.
CN(CC(=O)Nc1ccccc1Cl)C(=O)c1cccc(-n2cccc2)c1	3%	-1%	-18	-9	-1%	-1
O=C(COc1ccc([N+](=O)[O-])cc1Cl)Nc1ccc2c(c1)CCC2	.	-23%	.	.	.	0
Nc1nc(COc2ccccc2C=O)nc(Nc2ccccc2)n1	-1%	168%	-2	0	25µM*	0
Cc1cc(C)n(-c2ncnc3sc(C)c(C)c23)n1	?	0%	-12	3	32µM*	-6
C#CCNC(=O)C1CN(c2cccc(Cl)c2)C(=O)N1 (stereo not given)	.	50µM*!	.	.	.	.
COc1ccc(C2(O)CC3CCC(C2)N3c2nc(C)cc(C)c2C#N)cc1 (stereo not given)	?	29%	1	9	28µM*	1
COc1ccc(N(C)C(=O)c2cc(C)nc3ccccc23)cc1OC	.	?	.	.	.	-22
COc1ccccc1CCn1c(N)c(C#N)c2nc3ccccc3nc21	?	4%	5	5	32µM*	8
CCn1cc2c(n1)-c1c(oc(C(=O)Nc3cccc(C(F)(F)F)c3)c1C)CC2	.	-25%	.	.	35µM*	9
CC1CCN(c2oc(-c3cccs3)nc2C#N)CC1	.	?	.	.	.	-5
CC1(C)CC(=O)C2=C(C1)N1CCc3cc4c(cc3C1=CC2c1ccc(F)cc1)OCCCO4 (stereo not given)	.	25µM*	.	.	.	10
CCCCN(C)CCCNC(=O)c1cn(CC)c2ccc(S(=O)(=O)N3CCc4ccccc4C3)cc2c1=O	9%	-9%	?	-91*	-3%	-3
COc1ccc(C(OCC(O)CNC(C)c2ccccc2)c2ccc(OC)cc2)cc1 (stereo not given)	-1%	?	-14	-76*	.	-3
O=C(c1cccs1)N1C[C@@H](n2cc(C3CC3)nn2)[C@H](O)C[C@@H]1c1ccc(Cl)cc1	.	?	5	-7	-2%	-36*
C/C(=N\Nc1ccc(Cl)cc1C)c1cc2ccccc2s1	.	?	.	.	.	-2
C=CCN(Cc1ccc(C#N)cc1)Cc1cccnc1	.	10%	.	.	.	.
SMILES	Chronic BCR inh	12-LOX inh	KCNH2 WT inh	KCNH2 3.1 inh	ClpP mod	LDHA inh
CCOC(=O)c1ccc(Oc2coc3cc(OC(=O)N(CC)CC)ccc3c2=O)cc1	.	38%	.	.	.	2
Cc1ccc(C(=O)CC(=O)c2ccc(C(C)(C)C)cc2)cc1	3%	-2%	7	-102*	-4%	-5
CC(C)c1cc(C(=O)NCc2nnnn2-c2ccccc2)nc2ncnn12	.	20%	.	.	.	.
CCOc1cc(C(=O)Nc2ccc(-c3nc4ncccc4o3)cc2C)cc(OCC)c1OCC	.	?	.	.	?	-8
Cc1c(-c2c(C#N)c(N)nc3c2CCCCCC3)cnn1C	0%	0%	9	-8	13µM*	-5
COCCn1c(COc2ccccc2-c2ccccc2)nnc1SC(F)F	.	8%	.	.	.	2
COC(=O)c1c(C)[nH]c(C(=O)NCCc2ccc(Cl)cc2)c1C	.	-5%	.	.	.	-4
Cc1cccc(N(CC(O)Cn2cnc3ccccc32)S(=O)(=O)c2ccccc2)c1 (stereo not given)	.	-69%	.	.	.	-1
CCN(CC)C(=O)c1cccc(-c2csc(C(O)c3ccco3)n2)c1 (stereo not given)	.	?	.	.	-2%	-1
OCCN1CCN(C2Cc3cc(Cl)ccc3Sc3ccc(Cl)cc32)CC1 (stereo not given) (tested in a mixture with another compound)	?	.	5	-20	-1%	2
CC(C)CN(C(=O)COC(=O)C1=COCCO1)c1c(N)n(Cc2ccccc2)c(=O)[nH]c1=O	1%	-4%	5	4	-2%	-4
CC(C)(C)C(=O)Nc1cccc(C(=O)NOCc2ccccc2)c1	.	-5%	.	.	.	1
COc1ccc(C2CC(=O)Nc3c2ncn3-c2cccc(C(F)(F)F)c2)cc1OC (stereo not given)	.	28µM*	.	.	.	57
CC(=O)N(CCP(=O)(c1ccccc1)c1ccccc1)Cc1ccco1	?	6%	-10	-3	-2%	-1
CCn1cc(CN2CCCC(c3nc(C(C)C)no3)CCNC(=O)CC2)cn1 (stereo not given)	.	9%	.	.	.	.
COc1ccc(CCNC(=O)c2ccc3c(c2)sc2nc(-c4ccccc4)cn23)cc1OC	.	-20%	.	.	?	1
CC(=O)Nc1ccc2ccc3cccc4ccc1c2c34	-5%	-18%	3	0	14µM*	-4
